# From the supplement of paper PMC10849652
# Of roughly 7,900 targets only a part is listed; those with a hit were picked by preference. About 0.6% of all pairs of compound and target were hits. A number with no mark means an inactive call.
# Compound: c1cn2cc(-c3ccc4cn[nH]c4c3)nc(Nc3ccc(N4CCOCC4)cc3)c2n1 [entospletinib]
# Experiment: log2 fold change, soluble protein after heating vs DMSO (PISA); higher = thermal stabilisation; K562 cells, 10 uM, 30 min; active = over 0.2 and 3.5 SD of the protein, either way, in both replicates (recomputed)
# Summary of the method: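 Quantification of soluble protein used TMTpro 16plex LC-MS/MS, with channel sums equalised. Samples were the supernatant after 21,000xg for 90 min of pooled aliquots from K562 cells (2×10^6 cells/mL) treated with 10 μM compound for 30 min, heated for 3 min over 48°C-58°C, and extracted in PBS with 0.5% NP-40 at 4°C. Values, from duplicates, describe thermal stability against control samples on a log2 fold-change scale.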
# Chain of UniProt Q14746 (Q14746 whole entry, looked up): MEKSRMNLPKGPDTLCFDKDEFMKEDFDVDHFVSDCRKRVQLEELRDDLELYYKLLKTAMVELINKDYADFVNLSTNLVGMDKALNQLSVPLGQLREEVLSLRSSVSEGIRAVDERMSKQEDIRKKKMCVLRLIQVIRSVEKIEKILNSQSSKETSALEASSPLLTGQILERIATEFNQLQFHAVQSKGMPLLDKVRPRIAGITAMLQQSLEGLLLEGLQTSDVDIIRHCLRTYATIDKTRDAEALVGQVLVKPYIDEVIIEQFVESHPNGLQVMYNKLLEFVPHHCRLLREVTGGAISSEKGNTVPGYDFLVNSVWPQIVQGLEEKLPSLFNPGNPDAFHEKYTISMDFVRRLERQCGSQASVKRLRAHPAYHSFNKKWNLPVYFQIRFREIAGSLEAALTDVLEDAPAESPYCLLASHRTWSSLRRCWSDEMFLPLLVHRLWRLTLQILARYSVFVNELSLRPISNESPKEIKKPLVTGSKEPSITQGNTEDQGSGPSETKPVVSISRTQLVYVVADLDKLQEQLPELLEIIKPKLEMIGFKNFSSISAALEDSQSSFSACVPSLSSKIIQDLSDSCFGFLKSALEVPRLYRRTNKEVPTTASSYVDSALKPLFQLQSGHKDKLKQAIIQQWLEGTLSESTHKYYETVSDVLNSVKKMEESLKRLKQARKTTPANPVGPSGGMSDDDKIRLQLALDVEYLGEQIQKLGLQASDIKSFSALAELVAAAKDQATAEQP
# Chain of UniProt Q14677 (Q14677 whole entry, looked up): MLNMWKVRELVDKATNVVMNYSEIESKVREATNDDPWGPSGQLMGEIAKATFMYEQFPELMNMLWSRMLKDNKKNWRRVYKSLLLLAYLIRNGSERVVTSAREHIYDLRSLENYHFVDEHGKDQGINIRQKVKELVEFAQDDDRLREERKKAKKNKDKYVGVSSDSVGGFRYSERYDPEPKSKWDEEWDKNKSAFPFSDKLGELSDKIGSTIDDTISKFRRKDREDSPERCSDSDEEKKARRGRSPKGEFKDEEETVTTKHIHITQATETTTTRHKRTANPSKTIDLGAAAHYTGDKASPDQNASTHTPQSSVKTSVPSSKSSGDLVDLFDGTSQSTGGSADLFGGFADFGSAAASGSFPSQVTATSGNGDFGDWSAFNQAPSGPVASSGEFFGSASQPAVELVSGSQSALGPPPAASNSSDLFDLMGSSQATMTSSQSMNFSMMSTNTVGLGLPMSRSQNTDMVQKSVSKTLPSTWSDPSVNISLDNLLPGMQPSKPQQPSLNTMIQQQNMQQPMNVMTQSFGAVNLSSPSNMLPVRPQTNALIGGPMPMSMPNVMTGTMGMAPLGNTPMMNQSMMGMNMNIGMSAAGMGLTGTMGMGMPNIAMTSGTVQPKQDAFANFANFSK
# Chain of UniProt Q10570 (Q10570 whole entry, looked up): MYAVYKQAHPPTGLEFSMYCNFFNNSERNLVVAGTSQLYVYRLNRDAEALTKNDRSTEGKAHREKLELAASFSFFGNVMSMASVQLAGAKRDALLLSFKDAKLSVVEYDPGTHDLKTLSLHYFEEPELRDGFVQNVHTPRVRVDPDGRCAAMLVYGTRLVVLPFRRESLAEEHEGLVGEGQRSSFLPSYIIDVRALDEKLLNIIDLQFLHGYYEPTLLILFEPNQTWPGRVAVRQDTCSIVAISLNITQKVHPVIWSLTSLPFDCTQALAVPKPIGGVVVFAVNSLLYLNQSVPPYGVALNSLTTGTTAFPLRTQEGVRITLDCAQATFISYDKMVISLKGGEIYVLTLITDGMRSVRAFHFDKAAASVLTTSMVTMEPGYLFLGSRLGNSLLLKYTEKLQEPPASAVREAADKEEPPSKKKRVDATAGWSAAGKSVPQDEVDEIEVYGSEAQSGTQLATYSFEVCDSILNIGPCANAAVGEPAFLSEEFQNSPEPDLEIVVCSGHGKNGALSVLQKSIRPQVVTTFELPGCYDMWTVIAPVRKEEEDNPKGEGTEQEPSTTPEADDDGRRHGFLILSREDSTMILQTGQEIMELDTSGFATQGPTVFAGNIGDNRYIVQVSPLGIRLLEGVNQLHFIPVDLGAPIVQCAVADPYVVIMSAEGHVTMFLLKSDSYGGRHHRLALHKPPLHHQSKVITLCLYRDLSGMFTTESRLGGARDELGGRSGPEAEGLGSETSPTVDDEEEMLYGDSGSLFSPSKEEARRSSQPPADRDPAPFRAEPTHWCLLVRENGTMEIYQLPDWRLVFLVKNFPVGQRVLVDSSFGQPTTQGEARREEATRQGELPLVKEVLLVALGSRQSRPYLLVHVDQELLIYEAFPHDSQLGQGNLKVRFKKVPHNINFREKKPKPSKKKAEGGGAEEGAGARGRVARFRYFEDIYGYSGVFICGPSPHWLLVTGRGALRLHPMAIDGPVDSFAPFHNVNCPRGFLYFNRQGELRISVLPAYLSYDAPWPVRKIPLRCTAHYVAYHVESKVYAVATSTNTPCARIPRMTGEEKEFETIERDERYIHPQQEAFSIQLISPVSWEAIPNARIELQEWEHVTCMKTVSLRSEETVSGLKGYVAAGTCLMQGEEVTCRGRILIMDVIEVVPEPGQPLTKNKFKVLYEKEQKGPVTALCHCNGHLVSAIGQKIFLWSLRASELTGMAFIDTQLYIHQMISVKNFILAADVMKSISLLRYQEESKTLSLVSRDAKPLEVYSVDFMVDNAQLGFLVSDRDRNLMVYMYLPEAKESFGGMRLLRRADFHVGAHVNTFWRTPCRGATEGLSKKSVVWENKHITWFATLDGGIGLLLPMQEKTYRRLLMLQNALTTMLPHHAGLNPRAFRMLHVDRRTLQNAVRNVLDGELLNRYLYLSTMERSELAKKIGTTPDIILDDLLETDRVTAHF
# Chain of UniProt Q9UJA2 (Q9UJA2 whole entry, looked up): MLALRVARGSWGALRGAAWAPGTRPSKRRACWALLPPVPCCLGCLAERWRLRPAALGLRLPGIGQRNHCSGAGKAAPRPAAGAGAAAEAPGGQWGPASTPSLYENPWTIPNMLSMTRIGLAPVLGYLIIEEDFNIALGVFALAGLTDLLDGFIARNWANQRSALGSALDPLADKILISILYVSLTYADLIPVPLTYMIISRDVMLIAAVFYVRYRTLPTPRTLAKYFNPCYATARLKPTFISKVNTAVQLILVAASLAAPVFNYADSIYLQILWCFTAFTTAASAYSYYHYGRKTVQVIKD
# Chain of UniProt Q92851 (Q92851 whole entry, looked up): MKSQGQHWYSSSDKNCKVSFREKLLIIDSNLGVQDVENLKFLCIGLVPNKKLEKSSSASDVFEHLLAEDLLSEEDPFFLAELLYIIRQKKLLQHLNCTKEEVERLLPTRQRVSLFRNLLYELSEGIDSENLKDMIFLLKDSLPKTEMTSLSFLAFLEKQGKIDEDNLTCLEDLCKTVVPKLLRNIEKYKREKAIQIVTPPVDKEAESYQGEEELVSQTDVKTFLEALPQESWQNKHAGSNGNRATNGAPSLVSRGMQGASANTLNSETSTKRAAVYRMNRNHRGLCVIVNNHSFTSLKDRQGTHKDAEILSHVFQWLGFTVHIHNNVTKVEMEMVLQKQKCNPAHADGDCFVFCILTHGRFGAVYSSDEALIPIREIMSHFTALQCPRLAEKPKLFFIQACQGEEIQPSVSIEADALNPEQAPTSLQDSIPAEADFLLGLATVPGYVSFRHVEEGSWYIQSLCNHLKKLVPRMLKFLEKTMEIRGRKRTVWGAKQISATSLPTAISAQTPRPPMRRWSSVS
# Chain of UniProt Q8WUX2 (Q8WUX2 whole entry, looked up): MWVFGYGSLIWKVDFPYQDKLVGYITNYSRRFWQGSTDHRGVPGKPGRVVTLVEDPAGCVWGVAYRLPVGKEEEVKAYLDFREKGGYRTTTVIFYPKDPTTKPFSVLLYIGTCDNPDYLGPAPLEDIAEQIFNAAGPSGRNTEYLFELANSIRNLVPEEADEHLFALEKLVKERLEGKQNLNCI
# Chain of UniProt Q9BT78 (Q9BT78 whole entry, looked up): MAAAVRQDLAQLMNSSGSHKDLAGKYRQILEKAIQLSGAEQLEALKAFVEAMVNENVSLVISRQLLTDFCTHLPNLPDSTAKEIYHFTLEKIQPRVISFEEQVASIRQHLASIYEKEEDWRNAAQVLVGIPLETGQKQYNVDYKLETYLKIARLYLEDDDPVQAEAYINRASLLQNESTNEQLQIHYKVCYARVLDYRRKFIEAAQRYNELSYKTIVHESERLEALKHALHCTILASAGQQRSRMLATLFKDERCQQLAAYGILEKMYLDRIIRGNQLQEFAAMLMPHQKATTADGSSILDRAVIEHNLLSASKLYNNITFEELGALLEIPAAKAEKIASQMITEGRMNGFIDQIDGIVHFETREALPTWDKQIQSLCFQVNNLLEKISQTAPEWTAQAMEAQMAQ
# Chain of UniProt P55211 (P55211 whole entry, looked up): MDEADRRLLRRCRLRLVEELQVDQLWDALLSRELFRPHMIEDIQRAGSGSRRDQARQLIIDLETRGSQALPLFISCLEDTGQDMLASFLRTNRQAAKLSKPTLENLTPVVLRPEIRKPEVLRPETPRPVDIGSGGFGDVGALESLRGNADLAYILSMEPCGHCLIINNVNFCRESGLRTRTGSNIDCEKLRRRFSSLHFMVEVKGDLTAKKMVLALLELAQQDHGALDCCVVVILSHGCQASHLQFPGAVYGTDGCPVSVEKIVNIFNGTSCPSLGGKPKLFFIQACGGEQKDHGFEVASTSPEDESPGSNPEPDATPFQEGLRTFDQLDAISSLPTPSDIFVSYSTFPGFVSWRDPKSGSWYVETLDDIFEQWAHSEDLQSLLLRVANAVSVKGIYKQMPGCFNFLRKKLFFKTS
# Chain of UniProt Q00534 (Q00534 whole entry, looked up): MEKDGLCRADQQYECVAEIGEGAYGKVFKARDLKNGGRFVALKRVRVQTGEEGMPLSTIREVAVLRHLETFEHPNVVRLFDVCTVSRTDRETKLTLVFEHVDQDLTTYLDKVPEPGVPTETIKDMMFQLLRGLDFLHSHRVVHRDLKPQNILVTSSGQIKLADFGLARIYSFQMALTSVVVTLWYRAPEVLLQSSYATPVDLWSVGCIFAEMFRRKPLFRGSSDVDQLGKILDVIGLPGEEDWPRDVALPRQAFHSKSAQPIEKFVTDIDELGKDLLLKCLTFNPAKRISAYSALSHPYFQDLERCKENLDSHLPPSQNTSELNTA
row,Target,log2 fold change
1,CHD3 isoform 3 (UniProt Q12873),-0.001
2,CKS1B (UniProt P61024),0
3,CAD (UniProt P27708),-0.089
4,CRLS1 (UniProt Q9UJA2),-0.036
5,CRLF3 (UniProt Q8IUI8),0.089
6,CDK13 (UniProt Q14004),0.065
7,CD55 isoform 7 (UniProt P08174),-0.006
8,CCNB1 (UniProt P14635),-0.015
9,CNDP2 (UniProt Q96KP4),0.03
10,CPSF1 (UniProt Q10570),0.037
11,CDK2AP2 (UniProt O75956),0.101
12,CDCA2 (UniProt Q69YH5),-0.013
13,CPT2 (UniProt P23786),0.206
14,CDC42BPB (UniProt Q9Y5S2),-0.245
15,CPD (UniProt O75976),0.011
16,CHCHD2 (UniProt Q9Y6H1),0.028
17,CLPP (UniProt Q16740),0.01
18,CAB39L (UniProt Q9H9S4),0.154
19,CDK5RAP3 isoform 4 (UniProt Q96JB5),-0.057

row,Target,log2 fold change
1,CALB1 (UniProt P05937),-0.016
2,CCDC59 (UniProt Q9P031),0.002
3,CHAC2 (UniProt Q8WUX2),0.323
4,COQ9 (UniProt O75208),-0.022
5,CASP10 isoform 4 (UniProt Q92851),0.06
6,CDK6 (UniProt Q00534),0.036
7,CCNT2 (UniProt O60583),-0.05
8,CS (UniProt F8VU34),0.063
9,CASP9 (UniProt P55211),-0.211
10,COPS4 (UniProt Q9BT78),0.003
11,CCM2 isoform 2 (UniProt Q9BSQ5),-0.019
12,CAMK2G isoform 6 (UniProt Q13555),0.131
13,C4A (UniProt P0C0L4),0.149
14,CFAP58 (UniProt Q5T655),-1.11 (active)
15,CBR1 (UniProt P16152),-0.019
16,COG2 (UniProt Q14746),-0.103
17,CLCN3 (UniProt P51790),-0.003
18,CPSF6 isoform 2 (UniProt Q16630),0.064
19,CLINT1 isoform 3 (UniProt Q14677),0.111
